From PubChem BioAssay (Tox21)
Results filed as inconclusive are left out. Active and inactive are the calls of the source. The call rests on the fitted dose curve; in most records, active means well fitted curve in the direction sought with a large enough effect in the repeat runs; inconclusive means weak or mixed curves; inactive means no such curve, though single readings can be large; an effect the other way counts as inactive or inconclusive.

Legend:
[1] = qHTS RealTime-Glo MT Cell Viability Assay in HepG2 cells - 24 hour (AID 1224867); further: nearly all actives have a fitted effect of over 50% in size
Outline: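 Real-time, nonlytic viability: 600 HepG2 cells/well mixed with NanoLuc enzyme plus prosubstrate; 5 h settle, compound (DMSO) added by pintool; luminescence monitored over 40 h at 37 C.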

[2] = qHTS RealTime-Glo MT Cell Viability Assay in HEK293 cells - 32 hour (AID 1224868); further: top concentration of the series differs between compounds; nearly all actives have a fitted effect of over 50% in size
Outline: (§1)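 Cells + reagent dispensed (600 cells/well, HEK293) → 5 h at 37 C/5% CO2 → 23 nL compound in DMSO pinned → 40 h at 37 C → luminescence read at 0, 8, 16, 24, 32, 40 h.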

[3] = A CellTox Green Cytotoxicity Assay to monitor cytotoxicity in HEK293 cells - 0 hour (AID 1224869); further: nearly all actives have a fitted effect of over 50% in size
Outline: (§2)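 HEK293 cells premixed with CellTox Green dye were seeded at 600 cells/well and left 5 h at 37 C/5% CO2 before pin transfer of 23 nL compound in DMSO. Fluorescence from dye bound to dead-cell DNA was read during 40 h treatment.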

[4] = qHTS RealTime-Glo MT Cell Viability Assay in HepG2 cells - 40 hour (AID 1224870); further: nearly all actives have a fitted effect of over 50% in size
Outline: (§3)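 HepG2 cells (600/well) mixed with RealTime-Glo MT reagent, settled 5 h at 37 C/5% CO2 before compound addition. Nonlytic NanoLuc luminescence from viable-cell prosubstrate reduction read repeatedly during 40 h treatment at 37 C.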

[5] = A CellTox Green Cytotoxicity Assay to monitor cytotoxicity in HEK293 cells - 40 hour (AID 1224871); further: nearly all actives have a fitted effect of over 45% in size
Outline: as §2

[6] = qHTS RealTime-Glo MT Cell Viability Assay in HEK293 cells - 16 hour (AID 1224872)
Outline: as §1

[7] = qHTS RealTime-Glo MT Cell Viability Assay in HepG2 cells - 8 hour (AID 1224873); further: nearly all actives have a fitted effect of over 55% in size
Outline: as §3

[8] = qHTS RealTime-Glo MT Cell Viability Assay in HEK293 cells - 40 hour (AID 1224874); conditions: RealTime-Glo luminescence; max response: hits give low values; further: nearly all actives have a fitted effect of over 50% in size
Outline: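 HEK293 cells mixed with RealTime-Glo reagents (NanoLuc plus cell-permeant prosubstrate) at 600 cells/well, preincubated 5 h at 37 C/5% CO2, then given 23 nL compound in DMSO. Nonlytic luminescence from viable cells was read at 0, 8, 16, 24, 32 and 40 h.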

[9] = A CellTox Green Cytotoxicity Assay to monitor cytotoxicity in HEK293 cells - 24 hour (AID 1224875); further: series mostly up to about 77 µM; nearly all actives have a fitted effect of over 45% in size
Outline: as §2

[10] = A CellTox Green Cytotoxicity Assay to monitor cytotoxicity in HepG2 cells - 16 hour (AID 1224876); further: nearly all actives have a fitted effect of over 45% in size
Outline: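 HepG2 cells were seeded together with the CellTox Green dye at 600 cells/well, left 5 h at 37 C/5% CO2, then given compounds in DMSO. Fluorescence from dye bound to dead-cell DNA was read repeatedly over 40 h of treatment at 37 C.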
On the % scale 0 is the no-effect control and ±100 the full control effect.

CCC[C@@H]1C[C@@H](C(=O)N[C@@H]([C@H]2O[C@H](SC)[C@H](O)[C@@H](O)[C@H]2O)[C@@H](C)O)N(C)C1
inactive: outcome [1] | Potency [2] | Potency [3] | outcome [4] | Potency [5] | Potency [6] | outcome [7] | max response [8] 0.684% | Potency [9] | Potency [10]

CC/C(C)=N\O[Si](C)(O/N=C(\C)CC)O/N=C(\C)CC
inactive: outcome [1] | Potency [2] | Potency [3] | outcome [4] | Potency [5] | Potency [6] | outcome [7] | max response [8] -3.49% | Potency [9] | Potency [10]

N#Cc1ccccc1O
inactive: outcome [1] | Potency [2] | Potency [3] | outcome [4] | Potency [5] | Potency [6] | outcome [7] | max response [8] 15.1% | Potency [9] | Potency [10]

OCC1(CO)COCOC1
inactive: outcome [1] | Potency [2] | Potency [3] | outcome [4] | Potency [5] | Potency [6] | outcome [7] | max response [8] -1.51% | Potency [9] | Potency [10]

C=CCOC(=O)CCCCCC
inactive: outcome [1] | Potency [2] | Potency [3] | outcome [4] | Potency [5] | Potency [6] | outcome [7] | max response [8] 3.28% | Potency [9] | Potency [10]

NCc1ccc(S(N)(=O)=O)cc1
inactive: outcome [1] | Potency [2] | Potency [3] | outcome [4] | Potency [5] | Potency [6] | outcome [7] | max response [8] 4.4% | Potency [9] | Potency [10]

CCCCOCCOC(=O)COc1ccc(Cl)cc1Cl
inactive: outcome [1] | Potency [2] | Potency [3] | outcome [4] | Potency [5] | Potency [6] | outcome [7] | max response [8] 1.37% | Potency [9] | Potency [10]

COc1ccc2c(c1)c1c3n2CCN(C)C3=NCC1
inactive: outcome [1] | Potency [2] | Potency [3] | outcome [4] | Potency [5] | Potency [6] | outcome [7] | max response [8] 17.6% | Potency [9] | Potency [10]

CC(C)=CCC/C(C)=C/COC=O
inactive: outcome [1] | Potency [2] | Potency [3] | outcome [4] | Potency [5] | Potency [6] | outcome [7] | max response [8] 0.565% | Potency [9] | Potency [10]

CC(C)[C@H]1CC[C@H](C)C[C@@H]1O
inactive: outcome [1] | Potency [2] | Potency [3] | outcome [4] | Potency [5] | Potency [6] | outcome [7] | max response [8] 2.31% | Potency [9] | Potency [10]

CN1CCOC(c2ccccc2)c2ccccc2C1 (centres undefined)
inactive: outcome [1] | Potency [2] | Potency [3] | outcome [4] | Potency [5] | Potency [6] | outcome [7] | max response [8] 0.485% | Potency [9] | Potency [10]

C=CCCCCCCCCC(=O)OCCCC
inactive: outcome [1] | Potency [2] | Potency [3] | outcome [4] | Potency [5] | Potency [6] | outcome [7] | max response [8] 7.61% | Potency [9] | Potency [10]

CC(=O)C1C(=O)C=C(C)OC1=O (centres undefined)
inactive: outcome [1] | Potency [2] | Potency [3] | outcome [4] | Potency [5] | Potency [6] | outcome [7] | max response [8] 1.99% | Potency [9] | Potency [10]

Cn1nnc2c(C(N)=O)ncn2c1=O
inactive: outcome [1] | Potency [2] | Potency [3] | outcome [4] | Potency [5] | Potency [6] | outcome [7] | max response [8] 3.79% | Potency [9] | Potency [10]

N#CCC(=O)NN
inactive: outcome [1] | Potency [2] | Potency [3] | outcome [4] | Potency [5] | Potency [6] | outcome [7] | max response [8] 1.05% | Potency [9] | Potency [10]

CCC(C)C(C)=O (centres undefined)
inactive: outcome [1] | Potency [2] | Potency [3] | outcome [4] | Potency [5] | Potency [6] | outcome [7] | max response [8] 0.997% | Potency [9] | Potency [10]

O=C(O)CONC(=O)c1ccccc1
inactive: outcome [1] | Potency [2] | Potency [3] | outcome [4] | Potency [5] | Potency [6] | outcome [7] | max response [8] 1.73% | Potency [10]

CCOc1ccccc1OCC1CNCCO1 (centres undefined)
inactive: outcome [1] | Potency [2] | Potency [3] | outcome [4] | Potency [5] | Potency [6] | outcome [7] | max response [8] 2.19% | Potency [9] | Potency [10]

COc1ccc(CCO)cc1
inactive: outcome [1] | Potency [2] | Potency [3] | outcome [4] | Potency [5] | Potency [6] | outcome [7] | max response [8] 21.3% | Potency [9] | Potency [10]

CC1(C)CC(OC(=O)CCCCCCCCC(=O)OC2CC(C)(C)NC(C)(C)C2)CC(C)(C)N1
inactive: activity change, negative = cytotoxicity [1] 2.8% [at 15.8 µM] | activity change, negative = cytotoxic [2] 12.2% [at 15.8 µM] | cytotoxicity [3] -1.08% [at 15.8 µM] | activity change, negative = cytotoxic [4] 6.12% [at 15.8 µM] | cytotoxicity increase [5] -6.42% [at 15.8 µM] | activity change, negative = cytotoxicity [6] 3.79% [at 15.8 µM] | viability change, negative = cytotoxic [7] -0.0146% [at 15.8 µM] | max response [8] 17% | activity change [9] -4.42% [at 15.8 µM, hits give high values] | cytotoxicity increase [10] -5.51% [at 15.8 µM]

O=C1NC(c2ccccc2)(c2ccccc2)C(=O)N1COP(=O)(O)O
inactive: outcome [1] | Potency [2] | Potency [3] | outcome [4] | Potency [5] | Potency [6] | outcome [7] | max response [8] -5.37% | Potency [9] | Potency [10]
